Results from PMC10163288.
A selection follows. The true hit rate is not given.

B1: il2ra_site1_1z92_sap_15_mot_HHH_b2_05498_000000253_0001_19_35_H_._HHH_b1_00069_0001_0001500068_0000001_0_0001_af2pred_0001_af2pred_1 (protein)
chain: SEEEEHIRELIEQIPDPELAEAIKKDFEQALERGIPPERVVRALLRAARLDGDPHAEELLEKALR
B2: il2ra_site1_2b5i_sap_11_mot_HHH_b1_06900_af2_000000048_0001_21_36_H_._a1725d017d863e7f4c76c21e96fab134_0001_1_af2_0001_0000100009_0000001_0_0001_af2pred_0001_af … (protein)
chain: SSSSSTLAQKAAELLEEANEADRNGDPEEARKLLEEAEKIAEEAGSKSLLRSIRVALEQLSSSSS
B3: il2ra_site1_1z92_sap_14_mot_HHH_b1_05862_af2_000000270_0001_22_38_H_._HHH_b1_06212_0001_0000200007_0000001_0_0001_af2pred_0001_af2pred_1 (protein)
chain: SSSSSDLEELIEEIARELAEENNDEDLREELEKAAERLKKLGTSHERARKILEKLVKAARSSSSS
B4: il2ra_site2_3nfp_normal_mot_HHH_b2_07840_000000026_0001_18_34_H_._HHH_b1_00954_0001_0000200021_0000001_0 (protein)
chain: SSSSDLEERLRELLEELEELVKEGDEERFREVAREVIQLVYENNDHEAFAKLADLLYLIESSSSS
B5: il2ra_site1_1z92_normal_mot_c9a8daa1dfea21d1414aecde54be4f54_0001_1_af2_000000024_0001_32_46_H_._15f70e71ac3214bf43105af5abf4654e_0001_1_af2_0001_0000300029_000 … (protein)
chain: DEEAARKDLEFALKQGIPPRSVVRAVLLALEHELGDPEEALEVIERAIKLLNDPELEEVVEKLKP
B6: il2ra_site1_2b5i_sap_21_mot_HHH_b2_08159_000000245_0001_1_21_H_._8ad9ac091cb40d3f9ee7ab2e9a3a3379_0001_0001_0000400039_0000001_0_0001_af2pred_0001_af2pred_1 (protein)
chain: SSSSSELLEEAFELLEEADELAKKGNDEEAEKVLREAEELLEKAGNPSLLRLVRAALRLTSSSSS
B7: il2ra_site2_3nfp_normal_mot_HHH_b1_05627_af2_000000038_0001_43_56_H_._HHH_b1_05526_af2_0001_0000100005_0000001_0 (protein)
chain: SSSSDKAEEYVRAAMEAARYALEDGNPEVARRSLELARQLAESLGNEELREEVEELLQELSSSSS
B8: il2ra_site2_2erj_sap_21_mot_HHH_b1_00069_af2_000000103_0001_1_18_H_._HHH_b1_05528_af2_0001_0000500009_0000001_0_0001_af2pred_0001_af2pred (protein)
chain: SSSSDEIRRLYELAEELDKLLLEGDEEKVEELLEELEQLARETNTPSAEKVVRAIEKSLESSSSS
B9: il2ra_site1_2b5i_sap_8_mot_HHH_b2_04131_000000150_0001_1_16_H_._HHH_b2_06569_af2_0001_0000100002_0000001_0_0001_af2pred_dldesign_0_af2pred (protein)
chain: SSSSSSAEEFVNEAIEKAKELKAAGRPDEARRLLKLALKRARKANDADLVARVEALLAELSSSSS
B10: il2ra_site1_1z92_normal_mot_6c2800a769814540b5b47941e710ff28_0001_af2_000000005_0001_35_49_H_._6228ca5b8b091676f337a4c0a06dbe92_0001_0003_0000300038_0000001_0 (protein)
chain: DEFLIEQLLRKIEAGNEESAERIIERLLKNAGIPPEEVERIVEELLKLLKDGDPEEARKLLREAP
B11: il2ra_site2_2erj_sap_28_mot_3b06bd03f1c6bceadc68eab912867b79_0001_000000296_0001_36_50_H_._HHH_b2_07644_af2_0001_0000200004_0000001_0_0001 (protein)
chain: SSSSSDELKRAYELANALMHLVARNDREEFERISEEFEEIVEKLDSRTAREILESLERLISSSSS
B12: il2ra_site2_2erj_sap_26_mot_6c2800a769814540b5b47941e710ff28_0001_000000197_0001_35_49_H_._HHH_b2_05475_0001_0000200011_0000001_0_0001_af2pred_0001_af2pred (protein)
chain: DDEEYIEMWVELAAKRLGVPSVEVETRNGTLHVTVNGTDEAARRVLLAAELAAKAAGLPFETTEE
B13: il2ra_site1_3nfp_sap_15_mot_HHH_b1_05868_af2_000000129_0001_1_19_H_._HHH_b1_04163_af2_0001_0000300017_0000001_0_0001_af2pred_0001_af2pred (protein)
chain: SSSSSWREKAMEAILRAAELANDEELREELEKLLEKLREEGDPRALREAVKLLKEAAKRLSSSSS
B14: il2ra_site2_3nfp_sap_32_mot_HHH_b1_00050_000000292_0001_22_38_H_._HHH_b2_06764_0001_0000600039_0000001_0_0001 (protein)
chain: SSSSDESEEYFEAAFELVRLALEAGDPEAARRLLEMLELVAESQNDPELQRLVEELEEELSSSSS
B15: il2ra_site1_3nfp_sap_18_mot_ems_3hM_2054_af2_000000130_0001_3_20_H_._HHH_b2_07863_0001_0000600021_0000001_0_0001 (protein)
chain: SRILERFVKIARKRGNPEFARVVEILLEVLEQDPRLKRAIDKILFELVSGKLPPEEAEELAKELK
B16: il2ra_site2_3nfp_normal_mot_HHH_b2_05513_000000198_0001_20_37_H_._52c50354b804bec8c3157ba16786ada3_0001_0001_0001000025_0000001_0_af2pred_0001_1_af2pred_swapped (protein)
chain: DDLEERLRRSAELAGDPHDAVVFFIAFLEYELGDPEEAIELALEVAEELGDPELERIIRELRKLP
B17: il2ra_site2_3nfp_normal_mot_HHH_b1_00239_000000199_0001_23_39_H_._HHH_b2_02904_0001_0000200025_0000001_0 (protein)
chain: SSSSNEEILREAAELLLELLEERGDEEELRELEELLEELKRHGDPELQLELYAVLARIYSSSSSS
B18: il2ra_site1_2b5i_normal_mot_3116615af0ee64d731c1c85d8523bf51_0001_000000216_0001_15_32_H_._HHH_b1_07838_af2_0001_0000100001_0000001_0_af2pred_dldesign_0_af2pred (protein)
chain: SSSSSALEKEVEETLAKADELKAAGKRREALEALEKIHKKLSAADAEDLQEKVEKKAKELSSSSS
B19: il2ra_site1_3nfp_normal_mot_eb5a5eebac1e5153f932cc6c3f4b2787_0001_af2_000000065_0001_18_33_H_._HHH_b2_04044_0002_0000100009_0000001_0 (protein)
chain: SSSSSDEEIRERVEELLEEAKHIPDYREASRLVEEAYRLAAELGDPELSELIYRVMREIVSSSSS
B20: il2ra_site1_3nfp_sap_21_mot_HHH_b2_02066_af2_000000034_0001_1_16_H_._c2845cfc7c062bbeb7cd94dd36b2ebbf_0001_af2_0001_0000100001_0000001_0_0001_af2pred_0001_af2pr … (protein)
chain: SSSEEELQELFKLALELHKKLTNPEARQVVIHAMALVARATRTKDPELERRAREAIEEAEELDSS
B21: il2ra_site2_2erj_normal_mot_HHH_b2_06726_000000006_0001_1_16_H_._HHH_b1_04199_0001_0000300043_0000001_1_af2pred_0001_af2pred (protein)
chain: SSSSSSEYREEIEELIEEARRVDEEEAVALLAEAAFLAVRNKDEEIFREVAELSLELYRRSSSSS
B22: il2ra_site2_3nfp_sap_23_mot_347257a5708f0dc4a322ca97a98db719_0001_1_af2_000000210_0001_36_49_H_._796cb09f51c241c629a2416424e53d75_0001_0001_0000100001_0000001_0 … (protein)
chain: SSSSDKEEERVEELLEELKRLIEEGDEEKARRAFAEAAHLIFELNDSELFARLAELALELWSSSS
B23: il2ra_site1_3nfp_sap_17_mot_HHH_b1_01159_af2_000000107_0001_1_20_H_._HHH_b1_00510_0001_0000100012_0000001_0_0001 (protein)
chain: DEEEIRREIEELLEEDPQEAMQFAMKLAHEAMRNNDPELLRVVLEALLKVTGDPSVKKLLEVARR
B24: il2ra_site1_1z92_normal_mot_HHH_b1_03515_000000289_0001_1_19_H_._HHH_b2_04566_af2_0001_0000100001_0000001_0 (protein)
chain: SSSDEEQARRSLERLVEDAVKLAGLSEEQKEKLEELVEELIERGVDFLEAIKLIDELARELSSSS
B25: il2ra_site1_2b5i_sap_13_mot_HHH_b2_07160_000000135_0001_1_14_H_._HHH_b1_04051_0001_0000500030_0000001_1_0001_af2pred_dldesign_0_af2pred (protein)
chain: SSSSSLGRRRRELLERADKAFKAEDYELLKELLKEVKELVEKTKRKSDKAILKLIEEALEESSSS
B26: il2ra_site2_2erj_sap_21_mot_6ec3e94b46d95805cdcdc10c0c108f03_0001_af2_000000040_0001_36_50_H_._HHH_b2_04396_0001_0000200006_0000001_0_0001 (protein)
chain: SSSSSEWEEAARLSVLLLEAARKNDEELLEELRREAEELIKEIKNPAARRYLEFALRDVERSSSS
B27: il2ra_site1_1z92_sap_19_mot_HHH_b2_03511_af2_000000113_0001_41_54_H_._HHH_b2_01993_af2_0001_0000400041_0000001_0_0001 (protein)
chain: DEAEEVIERAIEAVERGDPEEVRRLLEKLIEHTGDPALRFLLEVLERKLEAGNYKAARAILEKSR
B28: il2ra_site2_3nfp_normal_mot_HHH_b2_04451_000000238_0001_21_37_H_._HHH_b1_08573_0001_0000400020_0000001_0 (protein)
chain: SSSDEEERIEELIELVEELIKEGDRTEALQVLLEASELAAKLGDEELARILLELFLLLQEKSSSS

Target: il2ra, P01589
Assay: yeast display titration

Chain of il2ra, P01589 (P01589 whole entry): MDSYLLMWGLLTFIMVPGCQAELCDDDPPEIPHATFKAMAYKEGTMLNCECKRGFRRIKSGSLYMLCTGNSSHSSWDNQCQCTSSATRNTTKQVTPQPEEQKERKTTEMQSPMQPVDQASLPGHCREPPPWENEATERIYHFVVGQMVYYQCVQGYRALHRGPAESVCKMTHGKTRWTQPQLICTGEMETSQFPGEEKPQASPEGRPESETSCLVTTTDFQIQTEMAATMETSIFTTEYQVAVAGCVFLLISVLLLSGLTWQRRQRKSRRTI

Apparent Kd, inactive:
B1 no binding seen
B2 no binding seen
B3 no binding seen
B4 no binding seen
B5 no binding seen
B6 no binding seen
B7 no binding seen
B8 no binding seen
B9 no binding seen
B10 no binding seen
B11 no binding seen
B12 no binding seen
B13 no binding seen
B14 no binding seen
B15 no binding seen
B16 no binding seen
B17 no binding seen
B18 no binding seen
B19 no binding seen
B20 no binding seen
B21 no binding seen
B22 no binding seen
B23 no binding seen
B24 no binding seen
B25 > 487 nM
B26 no binding seen
B27 no binding seen
B28 no binding seen
